Screening results from PubChem BioAssay.
Six1-Eya2 blk: blocks human Six1 binding to Eya2. Q15475+O00167. AlphaScreen GST-Six1/His-Eya2 binding, biochemical; active compounds read low. activity change, % (no concentration beside the values). hit rate 0.56% among 360,000. AID 651725
Target sequence (O00167 whole entry, looked up): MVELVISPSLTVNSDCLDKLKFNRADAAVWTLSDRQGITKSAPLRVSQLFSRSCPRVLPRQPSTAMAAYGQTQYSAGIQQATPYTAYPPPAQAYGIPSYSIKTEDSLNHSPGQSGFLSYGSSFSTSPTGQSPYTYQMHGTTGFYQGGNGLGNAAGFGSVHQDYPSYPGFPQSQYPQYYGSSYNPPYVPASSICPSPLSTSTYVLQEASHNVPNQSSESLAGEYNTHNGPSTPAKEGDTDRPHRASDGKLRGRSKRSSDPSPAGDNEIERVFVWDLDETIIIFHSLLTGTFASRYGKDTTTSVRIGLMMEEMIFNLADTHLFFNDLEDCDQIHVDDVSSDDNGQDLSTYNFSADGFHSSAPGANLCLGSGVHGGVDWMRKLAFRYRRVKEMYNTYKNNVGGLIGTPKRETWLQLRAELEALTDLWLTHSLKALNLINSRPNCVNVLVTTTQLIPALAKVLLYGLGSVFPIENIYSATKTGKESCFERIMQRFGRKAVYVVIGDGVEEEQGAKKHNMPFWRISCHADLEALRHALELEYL
Target sequence (Q15475 whole entry, looked up): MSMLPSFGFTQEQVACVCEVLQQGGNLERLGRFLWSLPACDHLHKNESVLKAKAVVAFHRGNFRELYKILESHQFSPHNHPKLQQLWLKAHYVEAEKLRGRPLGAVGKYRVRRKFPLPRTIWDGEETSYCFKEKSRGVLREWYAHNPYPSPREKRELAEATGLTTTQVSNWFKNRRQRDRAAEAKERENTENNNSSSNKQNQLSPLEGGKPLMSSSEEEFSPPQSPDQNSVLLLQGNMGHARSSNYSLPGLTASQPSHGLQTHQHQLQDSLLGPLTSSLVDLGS
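Compounds are tested against tagged Six1 and Eya2 proteins bridged by glutathione donor and nickel acceptor beads; after a one-hour incubation at 37 °C without light, AlphaScreen emission is recorded.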
CtBP-E1A inh: blocks the CtBP interaction with E1A | AlphaScreen GST-E1A/His-CtBP binding, 1536-well; active compounds read low | activity change, % (concentration not given with the values) | hit rate 0.49% among 340,000 | AID 651724
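AlphaScreen with 125 nM GST-E1A and 125 nM His-CtBP (5X stocks) in Tris pH 8.0, 300 mM NaCl, BSA, Tween 20, TCEP. Compounds preincubated 2 h at 37 deg C, then glutathione donor/nickel acceptor beads added for 1 h at 37 deg C in dark.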
JMJD2E inh: JMJD2E (human) inhibition; Potency, µM (series often up to 57.1 µM), without a hit: top-dose activity change, negative = inhibition, usual class: inhibitors; B2RXH2; JMJD2E catalytic domain, FDH-coupled NADH fluorescence (FDH is formaldehyde dehydrogenase); hit rate 1.6% among 230,000; active = well fitted inhibition curve with a large enough effect, not every such curve was filed as active; inconclusive = small, poorly fitted or top-dose-only effect, or another doubt; inactive = no such curve, though single readings can be large or run the other way;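 also: potency is read from the fitted curve at half-maximal effect; 0% = wells with enzyme and -100% = buffer wells without enzyme; nearly all actives have a fitted effect of over 50% in size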
L3MBTL1 inh: inhibitors of human L3MBTL1; AID 485360; Potency, µM (series often up to 57.1 µM), for the others: at the top dose activity, negative = inhibition, usual class: inhibitors; hit rate 0.66% among 230,000; AlphaScreen L3MBTL1–H3K9me1 peptide binding; active = well fitted inhibition curve with a large enough effect; inconclusive = small, poorly fitted or top-dose-only effect; inactive = no such curve, though single readings can be large or run the other way; also: potency is read from the fitted curve at half-maximal effect; nearly all actives have a fitted effect of over 60% in size
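AlphaScreen proximity signal between nickel-chelate acceptor and streptavidin donor beads (final 10 ug/mL) reports binding of 50 nM L3MBTL1 to 75 nM biotin-H3 K9me1 peptide; complex incubated with compounds 30 min at room temperature; cefsulodin titration as control.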
* = called active by the depositor; u = inconclusive; x = not tested or not shown; [ ] = remark or other dose. This excerpt belongs to a sample that is enriched for hits. Rule as the data show it, unless noted: active = activity change below about -65%; inconclusive = mostly about -30% to -63%; inactive = weaker than that. Unless noted, % is scaled to controls: 0 for no effect and ±100 for the full control effect.

SMILES | Six1-Eya2 blk | CtBP-E1A inh | JMJD2E inh | L3MBTL1 inh
Cc1ccc(C)c(NC(=O)CCC(=O)N/N=C/c2ccc[nH]2)c1 | -2 | -1 | -2% | -5%
CC(=O)c1ccc(N(CC(=O)NCc2ccc3c(c2)OCO3)C(=O)c2csnn2)cc1 | -3 | -3 | x | x
O=C(COC(=O)/C=C/c1ccc(Cl)cc1Cl)Nc1cccc(S(=O)(=O)NC2=NCCC2)c1 | -18 | -17 | x | x
NC(=O)c1ccccc1NC(=O)c1cccc(C(=O)Nc2ccccc2C(N)=O)n1 | -83* | -76* | x | x
CC(Oc1ccc(Cl)cc1)C(=O)NNC(=S)NC(=O)c1ccco1 (stereo not drawn) | -24 | -2 | 20µM* | 7%
Cc1c(C(=O)N(C)C)sc2nc(-c3ccccn3)[nH]c(=O)c12 | -89* | -97* | u | x
Cc1cc(C2=NNC(=Nc3ccc(S(=O)(=O)N4CCOCC4)cc3)SC2)c(C)n1C | -13 | -1 | 8.9µM* | -7%
Cc1ccc(S(=O)(=O)NCC(=O)N/N=C/c2ccc(Cl)cc2Cl)cc1 | -3 | 5 | -4% | -4%
COc1ccc(CNCCC(c2ccc(OC)cc2)c2ccccc2OC)cc1 (stereo not drawn) | -2 | -1 | x | x
COc1ccc(OC)c(N=c2ssnc2Cl)c1 | -2 | -9 | 13µM* | -7%
Cc1ccc(S(=O)(=O)CCC(=O)Nc2nc(-c3ccccn3)cs2)cc1 | u | -73* | x | -4%
COC1=C(C(=O)c2ccccc2)C(=O)C2(CC=C(C)C)C[C@H](C(=O)OCC(F)(F)F)C(C)(C)[C@@]1(CC=C(C)C)C2=O (tested in a mixture with another compound) | x | x | -12% | x
Cc1ccc(S(=O)(=O)Nc2cccc3ncccc23)cc1 | 4 | -10 | -6% | x
CCOC(=O)COc1cc(N)c(Cl)cc1Cl | -2 | -4 | 10% | 20%
O=C1CC(c2ccc(O)c(O)c2)Oc2c1ccc(O)c2O (stereo not drawn) | -26 | 0 | 6.3µM* | x
OC(c1ccc2c(c1)OCO2)c1ncc(-c2cccc(C(F)(F)F)c2)[nH]1 (stereo not drawn) | -8 | -28 | x | x
COc1cc(C)c2sc3ccccc3c(=O)c2c1NCCN(C)C | -75* | -26 | x | x
Oc1ccc(-c2csc(Nc3ncccn3)n2)c(O)c1 | -7 | -1 | 7% | 5%
Cc1ccc(O)c(NC2=C(Cl)C(=O)N(Cc3ccccc3)C2=O)c1 | -15 | -10 | 22µM* | u
CCOc1cc(CNc2ccc(N3CCCCC3)cc2)cc(Br)c1OCC(=O)NC(C)(C)C | u | u | 3.2µM* | 28µM*
O=C(NCC(c1ccccc1Cl)N1CCCC1)c1ccc(N2CCCC2=O)cc1 (stereo not drawn) | -4 | 0 | x | 1%
O=[N+]([O-])c1cc(Cl)c(O)c2ncccc12 | -80* | -91* | u | x
O=c1cc(-c2ccccc2)oc2cc(O[C@@H]3O[C@H](CO)[C@@H](O)[C@H](O)[C@H]3O)c(O)c(O)c12 | x | x | 13µM* | x
Cc1cc(SCC(=O)OCC(=O)NCC2CCCO2)c(C)cc1Br (stereo not drawn) | 2 | x | -1% | 7%
Cc1ccc(S(=O)(=O)Nc2ccccc2F)cc1C(=O)N1CCN(c2ccccc2O)CC1 | 3 | -2 | x | 5%
SMILES | Six1-Eya2 blk | CtBP-E1A inh | JMJD2E inh | L3MBTL1 inh
COc1ccc(C(=O)Nc2ccc(-c3cn4ccsc4n3)cc2)cc1S(=O)(=O)N1CCOCC1 | -77* | -73* | u | -6%
O=C(N/N=C/c1ccc(O)c(O)c1O)/C(=C/c1ccc([N+](=O)[O-])cc1)NC(=O)c1ccccc1 | -90* | -94* | 10µM* | x
CCN(CC)c1ccc(C(=C2C=CC(=[N+](CC)CC)C=C2)c2ccccc2)cc1 | u | -8 | x | x
Cc1cccc(NC2=C(NCCO)C(=O)c3ccccc3C2=O)c1 | -67* | -24 | u | u
Nc1ccc2nc3c(=O)n(CCc4ccccc4)c(=O)[nH]c3nc2c1 | u | -23 | 1.8µM* | x
O=C(Oc1cccc2cccnc12)c1cccc(-n2cnnn2)c1 | -13 | -9 | -3% | 20%[11.4 µM]
C/C(=N\NC(=O)c1cccc(N/N=C(\C)c2ccco2)c1)c1ccco1 | -6 | x | -5% | -29%
COc1ccc(C(=O)N2CCCC(C)(C(=O)NS(=O)(=O)C3CC3)C2)c(OC)c1 (stereo not drawn) | 4 | 0 | x | x
CCN(CC)S(=O)(=O)c1ccc(NC(=O)CCNC(=O)c2ccccc2)cc1 | 13 | -8 | x | x
O=C(O)CN(CC(=O)O)CC(=O)O | -73* | -96* | x | x
COc1cc2c(cc1OC)C1c3ccc(OC)c(OC)c3OCC1(O)C2 (stereo not drawn) | -1 | 7 | x | x
Cc1ccc(S(=O)(=O)Nc2ccc(O)c3ncccc23)cc1 | -91* | -93* | 25µM* | x
c1ccc(-c2nc3ccccc3nc2-c2ccccn2)nc1 | -13 | -9 | -27% | -8%
